Screens from PubChem BioAssay.
Shown are actives, neighbours in structure and some others; about 11% of the full set was active somewhere.
ALDH1A1 block – qHTS Assay for Inhibitors of Aldehyde Dehydrogenase 1 (ALDH1A1); Aldehyde dehydrogenase 1A1 (Homo sapiens), P00352; Purified ALDH1A1, NADH fluorescence, propionaldehyde substrate; Potency, µM (top dose mostly 75.3 µM), for inactives: at the top dose activity, negative = inhibition, usual class: inhibitors; hit rate 7.3% among 220,000;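 also: potency is read from the fitted curve at half-maximal effect; plate controls were no enzyme wells and a reference inhibitor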
Target sequence (P00352 whole entry, looked up): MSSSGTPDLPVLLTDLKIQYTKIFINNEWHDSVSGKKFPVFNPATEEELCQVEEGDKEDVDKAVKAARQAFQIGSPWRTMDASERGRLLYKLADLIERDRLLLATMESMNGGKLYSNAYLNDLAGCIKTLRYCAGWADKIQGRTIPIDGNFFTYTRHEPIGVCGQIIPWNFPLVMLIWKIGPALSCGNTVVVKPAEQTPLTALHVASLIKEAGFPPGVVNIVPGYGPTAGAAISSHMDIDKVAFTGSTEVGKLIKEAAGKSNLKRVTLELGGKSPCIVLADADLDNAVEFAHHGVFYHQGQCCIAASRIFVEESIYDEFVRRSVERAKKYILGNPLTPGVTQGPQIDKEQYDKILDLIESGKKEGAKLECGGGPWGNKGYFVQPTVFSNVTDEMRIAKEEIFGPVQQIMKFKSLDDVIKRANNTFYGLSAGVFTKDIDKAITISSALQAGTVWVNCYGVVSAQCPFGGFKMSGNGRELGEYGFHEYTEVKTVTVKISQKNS
PNC inhibitor – High Content Assay for Compounds that inhibit the Assembly of the Perinucleolar Compartment; PC3M PTB-GFP, PNC prevalence imaging, 16 h; active compounds read low; AID 2417, 2010; hit rate 3.1% among 140,000; activity change (PNC), negative = inhibition, % at 10 µM;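 active = readout at or below -70, meaning at least 70% loss of cells showing the perinucleolar compartment, a nuclear body marking cancer cells; inconclusive = readout between -30 and a set limit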;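 also: plate controls were DMSO wells for no effect and camptothecin positive control wells for full effect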
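Compounds are pinned in duplicate onto adhered PC3M cells stably expressing GFP-tagged PTB and incubated 16 h at 37 C. Cells are then fixed, nuclei stained with Hoechst, and PNC-positive cells counted.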
HPGD block – qHTS Assay for Inhibitors of HPGD (15-Hydroxyprostaglandin Dehydrogenase); purified HPGD, NADH fluorescence kinetic, PGE2 substrate; Potency, µM, for inactives: at the top dose activity change, negative = inhibition, hits mostly inhibitors; hit rate 4.3% among 150,000; AID 894, 2007; also: potency is read from the fitted curve at half-maximal effect
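NADH formation kinetics: reaction with 30 uM PGE2 and 1 mM NAD+ (final), 20 nM enzyme, Tris-HCl pH 8 with Tween 20, after 15 min compound preincubation at room temperature. Fluorescence change, last versus first of five reads.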
Starred values were filed as active, the others as inactive; ? = inconclusive; . = not tested or not shown; [ ] = remark or other dose. Unless noted, calls follow the shape of the dose curve; as a rule, active = well fitted inhibition curve with a large enough effect (not every such curve was filed as active); inconclusive = small, poorly fitted or top-dose-only effect, or another doubt; inactive = no such curve, though single readings can be large or run the other way. Unless noted, % is scaled to controls: 0 for no effect and ±100 for the full control effect.

SMILES | ALDH1A1 block | PNC inhibitor | HPGD block
COc1cccc(N=Nc2c(N)[nH]n3c(=O)c4c(nc23)CCCC4)c1 | 1% | . | .
O=C(CSC1=NCCS1)N1CCCC1 | 0% | -14 | -13%
Cc1cc(Cl)ccc1NC(=S)N1CCN(C(=O)C2CCCO2)CC1 (configuration not stated) | 3% | ? | -9%
CC(=O)C(Cl)C(=O)Nc1ccccc1 (configuration not stated) | 1.3µM* | . | .
O=C(N/N=C/c1cccc(C(F)(F)F)c1)c1ccccc1O | 13% | . | .
Cc1cc2c(ncn2Cc2ccccc2)c([N+](=O)[O-])c1C | ? | -27 | 20µM*
CCSC1(SCC)N=C(N)C2(C#N)C(c3ccccc3)NC3=C(CCC3)C12C#N (configuration not stated) | -5% | ? | -10%
COc1ccc(NC(=O)CSc2ncccc2C(=O)OC(C)C)cc1OC | 0.079µM* | -12 | -14%
CCCCN(CC)CCNC(=O)CN1C(=O)COc2ccc(S(=O)(=O)N3CCCC3)cc21 | 5% | 53 | -8%
N#Cc1cnc(N)c(Br)c1 | 2% | . | .
Cc1cccc2sc(NC(=O)[C@@H]3CCCN3C(=O)c3cccs3)nc12 | -4% | 12 | .
C=CCN1C(=O)C(Cc2ccc(SC(F)F)cc2)SC1=Nc1ccc(C(=O)O)cc1 (configuration not stated) | 10µM* | . | .
Cc1ccc(NC(=O)N2CCc3ccccc32)cc1 | 0% | -14 | -9%
Cc1ccc(S(=O)(=O)OCC(=O)O)cc1 | -6%[13.5 µM] | . | -1%
O=C(COc1cccc2ccccc12)N/N=C/c1ccc(Sc2nc3ccccc3s2)o1 | ? | -11 | 28µM*
O=C(CSC1=NCCS1)N1CCCCCC1 | 5% | -16 | 28µM*
C[N+]1(C)CCc2cc(O)c(O)cc2[C@H]1Cc1ccc(O)c(O)c1 | 4%[13.5 µM] | . | -3%
COc1ccccc1NC(=O)COC(=O)c1ccccc1OCC(=O)Nc1ccc(SC(F)F)cc1 | 10% | 15 | -25%
CC1=C(C(=O)OCC(C)C)C(c2ccsc2)C2=C(CCCC2=O)N1 (configuration not stated) | ? | ? | -26%
Cc1ccc(Cl)c2c1=NC(=O)C=2c1[nH]c(=S)[nH]c1O | -3% | . | .
CCc1ccc(NC(=O)C(=O)NNC(=O)COc2cccc(OC)c2)cc1 | -3% | -5 | -1%
CCOC(=O)c1c(-c2ccc(F)cc2)csc1/N=C/N(C)C | 1% | . | .
CCc1nnc(SCc2ccc(OC)c(Br)c2)n1N | 28µM* | 19 | -24%
CCN(CC)S(=O)(=O)c1ccc(N2CCOCC2)c(NC(=O)c2ccc3ccccc3c2)c1 | ? | -8 | ?
O=C(NNC(=S)Nc1ccccc1)c1cccc(Br)c1 | 20µM* | 11 | -7%
SMILES | ALDH1A1 block | PNC inhibitor | HPGD block
Cc1ccccc1N1CCN(CCCN2C(=O)CC(=C(c3ccccc3)c3ccccc3)C2=O)CC1 | 18µM* | 21 | ?
NC1C(O)OC(CO)[C@@H](O)[C@@H]1O[C@H]1O[C@@H](C(=O)O)C(O)C(O)C1O (some centres not stated) | 4% | . | -4%
Cc1ccc(S(=O)(=O)Nc2cccc(CP(=O)(c3ccccc3)c3ccccc3)c2)cc1 | 24µM* | . | .
O=C(Cc1noc2ccccc12)Nc1ccc2ccccc2c1 | -9% | 155 | -11%
COC(=O)C1=C(Cn2cnc3ccccc32)NC(=O)NC1c1cc(C)ccc1C (configuration not stated) | 4% | -103* | -14%
O=C(/C=C/c1ccc(Cl)cc1)Nc1ccc(N2CCCCC2)cc1 | 3% | 12 | -4%
CC[N+](CC)(CC)CC[C@](O)(c1ccccc1)C1CCCCC1 | -3%[20.9 µM] | . | -6%
Cc1ccc(OCC(=O)N2CCN(C(=O)c3ccco3)CC2)cc1 | -8% | . | .
CCC1(C)Cc2ccccc2-c2c1c(=O)n(-c1ccc(C)cc1)c1nnnn21 (configuration not stated) | ? | 22 | 9%
COC(=O)C1=C(C(=O)OC)C(c2ccccc2O)c2sc(=O)[nH]c2S1 (configuration not stated) | ? | 14 | 22µM*
COc1ccc(CCNC(=O)CSc2nnc(C(C)N(C)C)n2Cc2ccccc2)cc1OC (configuration not stated) | -3% | . | .
CC(C)NC(=O)CCn1c(=S)oc2ccccc21 | 1% | . | .
Cc1onc(C(=O)Nc2sc3c(c2C#N)CCCC3)c1[N+](=O)[O-] | 7.1µM* | . | .
CCOC(=O)C(=O)N(CC)C1CCS(=O)(=O)C1 (configuration not stated) | 11% | . | .
O=C(CN1CCN(CC(=O)Nc2ccccc2Cl)CC1)Nc1ccc2c(c1)OCCO2 | 7.9µM* | -100* | -8%
COc1ccc(C(=O)N2CCCC(c3ccccc3)C2)cc1 (configuration not stated) | ? | 48 | 16µM*
